Measured values as given in PubChem BioAssay AID1159580 (chemical genetic matrix, 2015).
Screen size: about 5,500 compounds; about 2,000 (36%) were called active. About 18% were inconclusive and are not listed. No stated cut-off is given here; in the data, active means normalized growth mostly below about 0.91 (no sharp cut-off); inconclusive means no clear call, values can overlap the other calls; inactive means mostly above about 0.92. Some of the results follow.

Experiment: chemical genetic growth profiling, strain panel (AID 1159580);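 further: tested at 20 µM; growth read once vehicle control cultures reached saturation at 30 °C; 1 = growth at the plate median or of vehicle wells; lower values mean less growth of the strain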
Conditions: growth OD

Measured: normalized growth

CCC(C)C(=O)OC1CC2(C)C(c3ccoc3)OC(=O)CC23OC2(C)OC34C(OC(=O)C(C)C)C3(O)C(OC(=O)C5(C)OC5C)C5(C)CC3(O)C(C)(C5C(=O)OC)C14O2 (stereo unspecified)
inactive: S. cerevisiae deletion strains, locus YAL013W, strain DEP1, active compounds read low 1.02 | S. cerevisiae deletion strains, locus YBR021W, strain FUR4, active compounds read low 1.01 | S. cerevisiae deletion strains, locus YBR229C, strain ROT2, active compounds read low 1 | S. cerevisiae deletion strains, locus YCL029C, strain bik1, active compounds read low 1.04 | S. cerevisiae deletion strains, locus YDL035C, strain GPR1, active compounds read low 0.993 | S. cerevisiae deletion strains, locus YDL074C, strain BRE1, active compounds read low 1.01 | S. cerevisiae deletion strains, locus YDL101C, strain DUN1, active compounds read low 1.02 | S. cerevisiae deletion strains, locus YDL134C, strain PPH21, active compounds read low 1.01 | S. cerevisiae deletion strains, locus YDL185W, strain tfp1, active compounds read low 1.03 | S. cerevisiae deletion strains, locus YDL192W, strain arf1, active compounds read low 1.01 | S. cerevisiae deletion strains, locus YDR101C, strain arx1, active compounds read low 1.02 | S. cerevisiae deletion strains, locus YDR150W, strain NUM1, active compounds read low 1.02 | S. cerevisiae deletion strains, locus YDR162C, strain NBP2, active compounds read low 0.996 | S. cerevisiae deletion strains, locus YDR318W, strain mcm21, active compounds read low 1.03 | S. cerevisiae deletion strains, locus YDR388W, active compounds read low 1.02 | S. cerevisiae deletion strains, locus YDR502C, strain sam2, active compounds read low 1.03 | S. cerevisiae deletion strains, locus YEL061C, strain CIN8, active compounds read low 1.01 | S. cerevisiae deletion strains, locus YER110C, active compounds read low 1.02 | S. cerevisiae deletion strains, locus YER155C, strain BEM2, active compounds read low 1.02 | S. cerevisiae deletion strains, locus YER167W, strain BCK2, active compounds read low 1.02 | S. cerevisiae deletion strains, locus YGL078C, strain dbp3, active compounds read low 1.02 | S. cerevisiae deletion strains, locus YGL086W, strain mad1, active compounds read low 1 | S. cerevisiae deletion strains, locus YGL248W, strain PDE1, active compounds read low 1.01 | S. cerevisiae deletion strains, locus YGR078C, strain PAC10, active compounds read low 1.02 | S. cerevisiae deletion strains, locus YGR135W, strain pre9, active compounds read low 1.03 | S. cerevisiae deletion strains, locus YGR229C, strain SMI1, active compounds read low 1.03 | S. cerevisiae deletion strains, locus YGR252W, strain gcn5, active compounds read low 0.977 | S. cerevisiae deletion strains, locus YHR030C, strain SLT2, active compounds read low 1.02 | S. cerevisiae deletion strains, locus YHR079C, strain IRE1 (second series), active compounds read low 1.02 | S. cerevisiae deletion strains, locus YHR094C, strain hxt1, active compounds read low 1.01 | S. cerevisiae deletion strains, locus YHR129C, strain ARP1, active compounds read low 1.01 | S. cerevisiae deletion strains, locus YHR200W, strain rpn10, active compounds read low 1.04 | S. cerevisiae deletion strains, locus YIL066C, strain RNR3, active compounds read low 1.02 | S. cerevisiae deletion strains, locus YIL073C, strain SPO22, active compounds read low 1 | S. cerevisiae deletion strains, locus YIL125W, strain kgd1, active compounds read low 1.01 | S. cerevisiae deletion strains, locus YIR030C, strain dcg1, active compounds read low 1.02 | S. cerevisiae deletion strains, locus YJL095W, strain BCK1, active compounds read low 1.04 | S. cerevisiae deletion strains, locus YJL134W, strain LCB3, active compounds read low 1.01 | S. cerevisiae deletion strains, locus YJL168C, strain set2, active compounds read low 1.02 | S. cerevisiae deletion strains, locus YJL187C, strain SWE1 (second series), active compounds read low 1.03 | S. cerevisiae deletion strains, locus YJR043C, strain POL32, active compounds read low 1.04 | S. cerevisiae deletion strains, locus YJR075W, strain HOC1, active compounds read low 1.03 | S. cerevisiae deletion strains, locus YKL009W, strain mrt4, active compounds read low 0.994 | S. cerevisiae deletion strains, locus YKL068W, active compounds read low 1.01 | S. cerevisiae deletion strains, locus YKL085W, strain MDH1 (second series), active compounds read low 1.01 | S. cerevisiae deletion strains, locus YKL085W, strain MDH1, active compounds read low 1.01 | S. cerevisiae deletion strains, locus YKL190W, strain CNB1, active compounds read low 1 | S. cerevisiae deletion strains, locus YKR001C, strain vps1, active compounds read low 1.01 | S. cerevisiae deletion strains, locus YLR039C, strain RIC1, active compounds read low 0.862 | S. cerevisiae deletion strains, locus YLR058C, strain SHM2, active compounds read low 0.999 | S. cerevisiae deletion strains, locus YLR102C, strain apc9, active compounds read low 1.01 | S. cerevisiae deletion strains, locus YLR262C, strain YPT6, active compounds read low 0.77 | S. cerevisiae deletion strains, locus YLR268W, strain sec22, active compounds read low 1.05 | S. cerevisiae deletion strains, locus YLR330W, strain CHS5, active compounds read low 1.08 | S. cerevisiae deletion strains, locus YLR342W, strain FKS1 (second series), active compounds read low 1.01 | S. cerevisiae deletion strains, locus YLR371W, strain rom2, active compounds read low 1.03 | S. cerevisiae deletion strains, locus YLR418C, strain cdc73, active compounds read low 0.985 | S. cerevisiae deletion strains, locus YML016C, strain PPZ1, active compounds read low 1 | S. cerevisiae deletion strains, locus YML032C, strain rad52, active compounds read low 1.03 | S. cerevisiae deletion strains, locus YML124C, strain tub3, active compounds read low 1.01 | S. cerevisiae deletion strains, locus YMR078C, strain ctf18, active compounds read low 1.03 | S. cerevisiae deletion strains, locus YMR223W, strain ubp8, active compounds read low 0.999 | S. cerevisiae deletion strains, locus YMR263W, strain SAP30, active compounds read low 1.04 | S. cerevisiae deletion strains, locus YMR307W, strain GAS1, active compounds read low 0.923 | S. cerevisiae deletion strains, locus YNL067W, strain RPL9B, active compounds read low 1.03 | S. cerevisiae deletion strains, locus YNL128W, strain TEP1, active compounds read low 1.01 | S. cerevisiae deletion strains, locus YNL153C, strain GIM3, active compounds read low 1.03 | S. cerevisiae deletion strains, locus YNL233W, strain BNI4, active compounds read low 1.01 | S. cerevisiae deletion strains, locus YNL250W, strain rad50, active compounds read low 1.02 | S. cerevisiae deletion strains, locus YNL271C, strain bni1, active compounds read low 1.03 | S. cerevisiae deletion strains, locus YNL298W, strain CLA4, active compounds read low 1.03 | S. cerevisiae deletion strains, locus YNL307C, strain MCK1, active compounds read low 1.03 | S. cerevisiae deletion strains, locus YNL322C, strain KRE1, active compounds read low 1.02 | S. cerevisiae deletion strains, locus YNR052C, strain pop2, active compounds read low 1.02 | S. cerevisiae deletion strains, locus YOL006C, strain TOP1, active compounds read low 0.923 | S. cerevisiae deletion strains, locus YOL012C, strain htz1 1.81 | S. cerevisiae deletion strains, locus YOL147C, strain pex11, active compounds read low 1.03 | S. cerevisiae deletion strains, locus YOR061W, strain CKA2, active compounds read low 0.991 | S. cerevisiae deletion strains, locus YOR069W, strain VPS5, active compounds read low 1.01 | S. cerevisiae deletion strains, locus YOR136W, strain idh2, active compounds read low 1.01 | S. cerevisiae deletion strains, locus YOR144C, strain elg1, active compounds read low 1.01 | S. cerevisiae deletion strains, locus YOR184W, strain ser1, active compounds read low 1.04 | S. cerevisiae deletion strains, locus YOR316C, strain cot1, active compounds read low 1.02 | S. cerevisiae deletion strains, locus YPL055C, strain LGE1, active compounds read low 1.05 | S. cerevisiae deletion strains, locus YPL241C, strain CIN2, active compounds read low 1.01 | S. cerevisiae deletion strains, locus YPR119W, strain clb2, active compounds read low 1.01 | S. cerevisiae deletion strains, locus YPR141C, strain kar3, active compounds read low 1.03 | S. cerevisiae deletion strains, locus YPR163C, strain tif3, active compounds read low 1.02 | S. cerevisiae deletion strains, locus YPR167C, strain met16, active compounds read low 1.02 | S. cerevisiae deletion strains, strain wtn01, active compounds read low 1.03 | S. cerevisiae strains, strain wild type, active compounds read low 1
